SMILES strings stand for the structures.

The assay relates to HepG2. Description: GSK_TCMDC: Percent inhibition of human HepG2 cell line. Test compounds present at 10uM. The class given is functional.
Take `COc1ccc(-c2nc3cccnc3n2CC(=O)Nc2cc(Cl)c(Cl)cc2Cl)c(OC)c1`: the Inhibition was determined as 99%. Next, `Cl.c1cc(-c2cc3ccc(C4=NCCN4)cc3[nH]2)ccc1C1=NCCN1`: 15%; `C[C@H](Cc1ccc(OCCCOc2ccc(C[C@@H](C)NC[C@H](O)c3cccc(Cl)c3)cc2)cc1)NC[C@H](O)c1cccc(Cl)c1.Cl`: 99%; `O=C(Nc1cccc(CN2CCN(Cc3ccc(O)cc3)CC2)c1)c1cccc(C(F)(F)F)c1.O=C(O)C(F)(F)F`: 21%. Take `Cc1cc(N[C@@H](CC(C)C)C(=O)NCCOc2ccccc2)nc(Nc2ccccc2)n1.O=C(O)C(F)(F)F`: the Inhibition turned out to be 9%. Molecule `CCCC(CC)n1ccc2c3c(N)nc(N)nc3ccc21.CS(=O)(=O)O` (stereo not drawn) yielded an Inhibition of 67%. Regarding `CN(c1ccc(NC(=O)c2cccc(F)c2)cc1)C1CCCN(Cc2cccc(O)c2)C1.O=C(O)C(F)(F)F` (stereo not drawn), the Inhibition is recorded as 13%. Next, `O=C(Nc1ccc(F)c(Cl)c1)NC1CCN(c2ccnc3cc(Cl)ccc23)C1.O=C(O)C(F)(F)F` (stereo not drawn): 37%. For `COc1ccc(N2CCN(CCCCNC(=O)c3ccc(/C=C/c4ccc(Cl)c(Cl)c4)cc3)CC2)c(OC)c1` the value was 51%; for `O=C(O)C[C@H](NC(=O)CCCNC(=O)c1cccc(-c2ccc(Cl)c(Cl)c2)c1)C(=O)O`, 5%; for `COc1ccc2ncc(F)c(CCN3CCC(CNC(=O)C(=O)c4c[nH]c5ccccc45)CC3)c2n1`, 48%. `N=C(N)c1ccc(Nc2nccc(Nc3nc(-c4ccccc4)cs3)n2)cc1.O=C(O)C(F)(F)F` registered an Inhibition of 13%. Take `CC(C)(C)c1ccc(NC(=O)c2ccc(CN3CCCN(Cc4ccsc4)CC3)cc2)cc1.O=C(O)C(F)(F)F`: the Inhibition was found to be 50%.

The Inhibition is the share of the control response that was lost under treatment. Low values mean little suppression, high ones strong suppression.

Source of the values: ChEMBL document CHEMBL1157539, “Thousands of chemical starting points for antimalarial lead identification” (Nature, 2010).
